Measured values reported in PubChem BioAssay AID485346 (Sanford-Burnham Center for Chemical Genomics, 2010).
About 10,000 (3%) of roughly 330,000 compounds were called active.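 The calls were made as follows: active = inhibition of at least 50% at 8 µM in the primary screen; inactive = the rest.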 The sample as a whole holds a higher share of actives than the screen did.

Biological target: Protein Mdm4 (Homo sapiens) + E3 ubiquitin-protein ligase Mdm2 (Homo sapiens) (UniProt O15151+Q00987)
Test: inhibitors of human Mdm2-MdmX association, primary screen, cell-based, luminescence, split luciferase, SaOS-2, uHTS (AID 485346)
Details: SaOS-2 split-luciferase Mdm2/MdmX complementation, at 8 µM, active compounds read high

Protein Mdm4 (Homo sapiens) + E3 ubiquitin-protein ligase Mdm2 (Homo sapiens), sequence (O15151 whole entry, looked up): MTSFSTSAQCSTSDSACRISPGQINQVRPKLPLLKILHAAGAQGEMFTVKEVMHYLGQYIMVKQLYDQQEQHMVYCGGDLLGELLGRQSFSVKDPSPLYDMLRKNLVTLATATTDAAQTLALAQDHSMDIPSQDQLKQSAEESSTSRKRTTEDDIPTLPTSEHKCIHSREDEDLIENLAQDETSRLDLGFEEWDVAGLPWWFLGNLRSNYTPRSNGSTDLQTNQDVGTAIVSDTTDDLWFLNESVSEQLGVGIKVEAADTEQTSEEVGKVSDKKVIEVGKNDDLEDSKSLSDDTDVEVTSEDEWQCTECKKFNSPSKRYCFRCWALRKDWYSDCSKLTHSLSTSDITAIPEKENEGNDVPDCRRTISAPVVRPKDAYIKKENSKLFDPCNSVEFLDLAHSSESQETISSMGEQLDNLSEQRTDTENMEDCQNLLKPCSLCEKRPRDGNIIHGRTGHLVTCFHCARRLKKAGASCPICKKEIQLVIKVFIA
Protein Mdm4 (Homo sapiens) + E3 ubiquitin-protein ligase Mdm2 (Homo sapiens), sequence (Q00987 whole entry, looked up): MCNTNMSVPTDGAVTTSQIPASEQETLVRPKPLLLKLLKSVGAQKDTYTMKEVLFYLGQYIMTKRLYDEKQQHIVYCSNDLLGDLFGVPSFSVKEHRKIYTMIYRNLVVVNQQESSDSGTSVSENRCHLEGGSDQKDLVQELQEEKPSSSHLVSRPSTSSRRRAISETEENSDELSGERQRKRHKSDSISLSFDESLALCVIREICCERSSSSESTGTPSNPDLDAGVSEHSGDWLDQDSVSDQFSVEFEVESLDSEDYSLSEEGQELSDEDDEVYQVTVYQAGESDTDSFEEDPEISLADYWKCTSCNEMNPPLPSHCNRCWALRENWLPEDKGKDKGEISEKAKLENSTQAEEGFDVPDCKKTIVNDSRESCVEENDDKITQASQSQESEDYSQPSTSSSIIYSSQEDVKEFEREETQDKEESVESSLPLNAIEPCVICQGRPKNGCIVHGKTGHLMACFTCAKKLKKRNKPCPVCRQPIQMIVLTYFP

inhibition, active:
COc1ccccc1-n1nnnc1S(=O)(=O)Cc1ccc(Cl)cc1 99.3%
Cc1cc(C(=O)COC(=O)CNC(=O)c2ccc(F)cc2)c(C)n1Cc1ccco1 56.9%
c1ccc(C2CCC(N3CCC(N4CCCCC4)CC3)CC2)cc1 (centres undefined) 91.3%
CCc1ccc(-c2cc3c(=O)n(CC(=O)NCCCN4CCN(Cc5ccccc5)CC4)nc(C)n3n2)cc1 97.4%
Cc1ccc2occ(/C=N/NC(=O)c3ccccc3C)c(=O)c2c1 68.7%
O=C(N/N=C\c1cc2c(cc1Cl)OCO2)c1ccc(Br)s1 87.3%
CCCCN(CCCC)CCC(O)c1cc2c(Cl)cc(Cl)cc2c2cc(C(F)(F)F)ccc12 (centres undefined) 60.8%
COc1ccc2[nH]c(=O)c(CN(Cc3cccnc3)S(=O)(=O)c3ccccc3F)cc2c1 63.9%
O=C(/C=C/c1ccccc1)Nc1nnc(SCC(=O)c2ccc3ccccc3c2)s1 69.7%
O=C(Nc1ccc(C(=O)N2CCOCC2)cc1)Nc1cccc(C(F)(F)F)c1 54.6%
CCN1CCN(CCNC(=O)c2ccc(/C=C3/Sc4ccccc4N(Cc4cccc(C)c4)C3=O)cc2)CC1 96.1%
Cc1ccc(Oc2nc(-c3ccccn3)nc3ccccc23)cc1 60.4%
CC[C@H]1CN2CCc3cc(OC)c(OC)cc3[C@@H]2C[C@@H]1C[C@H]1NCCc2cc(OC)c(OC)cc21 91.7%
Cc1ccccc1C(=O)N1CCN(c2ccc(NC(=O)c3cccs3)cc2)CC1 53.9%
COc1ccccc1N(CC(=O)N/N=C(\C)c1ccccc1O)S(=O)(=O)c1ccc(C)cc1 52.3%
CC(Nc1nc(N2CCCC2)nc2ccccc12)c1ccccc1 (centres undefined) 70.8%
CC(C)n1cnc2c(Nc3cccc(Cl)c3)nc(N(CCO)CCCO)nc21 88.9%
OCCCNc1nccc(-c2cc(Nc3cccc(Cl)c3)ncn2)n1 100%
CC(C)Oc1c(Br)cc(Br)cc1/C=N/NC(N)=S 57.4%

inhibition, inactive:
COc1cc2c(cc1OC)CN(C(C)C(=O)Nc1cccc(S(=O)(=O)N3CCOCC3)c1)CC2 (centres undefined) 21.6%
COc1ccc(OC)c(NC(=O)c2ccc3c(c2)CCN3S(C)(=O)=O)c1 15.2%
O=C(COC(=O)CNC(=O)C1CCCCC1)NCc1ccccc1 17.1%
COC(=O)CCC(=O)N1CCCC(CO)(Cc2ccccc2)C1 (centres undefined) -73.8%
Cc1ccc(S(=O)(=O)N(Cc2ccccc2)c2ccccn2)cc1[N+](=O)[O-] 23.2%
Cc1cc(NS(=O)(=O)c2ccc(NC(=O)c3cccc(OC(F)F)c3)cc2)nc(C)n1 -4.83%
Cc1ccc(CNC(=O)c2cc(-c3ccccc3C)n(CC3CC(c4cccc([N+](=O)[O-])c4)=NO3)n2)cc1 (centres undefined) 26.5%
O=S(=O)(NCCS(=O)(=O)N1CCN(c2ccccc2)CC1)c1ccc(F)cc1 23.9%
CCCC(=O)Nc1nc2ccc(NC(=O)c3c(F)c(F)c(OC)c(F)c3F)cc2s1 40.2%
Cc1cc(C)nc(N2CCC(C(=O)Nc3ccc4c(c3)OCCO4)CC2)n1 15.6%
CCOC(=O)C1CSC(CC(=O)Nc2ccc(OCC)cc2)C(=O)N1 (centres undefined) 9.79%
COc1ccc(C(=O)C2CCCN(Cc3cccn3-c3ccccn3)C2)c(C)c1 (centres undefined) 46.4%
c1ccc(C2c3[nH]c4ccccc4c3CCN2Cc2cccn2-c2cccnc2)nc1 (centres undefined) 5.09%
COc1ccc(C)c(Cn2c(-c3nonc3N)nc3ccccc32)c1 45.6%
C/C(=N\Nc1nc(Nc2ccccc2)nc(N2CCOCC2)n1)c1cccs1 46.5%
O=C(NCc1cccnc1)c1ccccc1NC(=O)c1c(F)cccc1F 12.2%
Cc1ccc(NC(=O)CC2C(=O)N(Cc3ccccc3)C(=S)N2NC(=O)c2cccc(F)c2)c(C)c1 (centres undefined) 6.53%
COc1ccc(C2CC(c3ccc([N+](=O)[O-])cc3)=NN2C(C)=O)cc1 (centres undefined) -14%
c1ccc(-c2cc3c(NCC4COc5ccccc5O4)ncnc3s2)cc1 (centres undefined) 31.6%
CCC(C)(C(=O)Nc1ccccc1C)N(C(=O)CNC(C)=O)c1ccc(C)cc1 (centres undefined) -5.46%
COc1ccccc1CNC(=O)CCCN1C(=O)NC2(CCCC2)C1=O 20.4%
COC(=O)Cn1cc(/C=C/[N+](=O)[O-])c2ccccc21 23.4%
CSCCC1NC(=O)N(CC(=O)Nc2cccc(S(=O)(=O)N3CCCCCC3)c2)C1=O (centres undefined) 2.6%
COC(=O)C(C(=O)Nc1cccc(C)n1)C1CCCCCC1 (centres undefined) 10.4%
COc1ccc(-c2c(-c3ccc(OC)cc3O)nc(C)nc2C(F)(F)F)cc1 8.07%
Cc1cccnc1NC(=O)c1cccc(S(=O)(=O)N2CCN(c3ccc(F)cc3)CC2)c1 28.4%
COC(=O)c1ccc(C2C3=C(Nc4nnnn42)c2ccccc2OC3)cc1 (centres undefined) 14.2%
Cc1nc(-c2ccccc2)cn2c1nc1ccccc12 14.8%
Cc1ccc(C)c(N2CCN(S(=O)(=O)c3c(C)[nH]c(C)c3C(=O)N3CCCC3)CC2)c1 5.45%
Cc1cc(N2CCCC2)ccc1NC(=O)COc1ccc(Cl)cc1 -1.43%
O=C(NCc1cccs1)c1ccc2c(c1)ncn2C1CCCC1 -11.4%
CC1CCN(CC(=O)Nc2nccs2)CC1 32.3%
Cc1ccc(S(=O)(=O)Oc2ccc(/C=N/NC(=O)c3ccncc3)cc2)cc1 16.6%
O=c1c2ccccc2[nH]c(=S)n1CCN1CCC(=C(c2ccc(F)cc2)c2ccc(F)cc2)CC1 -6.96%
C[C@@H]1CC[C@]2(O[C@@H](CCO)C[C@H](O)[C@H]2O)O1 16.3%
Cc1ccc(-n2ncc3c2CCCC3NC(=O)c2cnccn2)cc1C (centres undefined) 9.66%
Cc1ccc(S(=O)(=O)N2C[C@@H]3CCCC[C@@H]3[C@@H](C)[C@H]2c2cn(Cc3ccccc3)c3ccc(F)cc23)cc1 30%
CN(C(=O)c1cccc(NC(=O)Cc2cccc([N+](=O)[O-])c2)c1)C1CCCCC1 18.4%
Cc1ccc(-c2cc(=O)[nH]c(NCc3ccccc3)n2)cc1 -3.28%
CC(Oc1ccc2ccccc2c1)C(=O)NNC(=S)NC(=O)c1ccco1 (centres undefined) 19.6%
CCCC(CNC(=O)COC(=O)C1=NNC(=O)CC1)c1ccc(Cl)cc1Cl (centres undefined) -11.5%
O=C(C1CCN(C2CCN(Cc3ccc4cc(F)ccc4n3)CC2)CC1)N1CCCC1 6.09%
CN(C)c1ccc(C(CNC(=O)c2ccc(F)cc2)c2c[nH]c3ccccc23)cc1 (centres undefined) 3.11%
CC(Sc1nnc(-c2ccccc2F)n1C1CC1)C(N)=O (centres undefined) 2.33%
CN(c1ccccc1)S(=O)(=O)c1ccc(C(=O)N2CCN(c3ccccc3Cl)CC2)cc1 28.8%
Cc1noc(C)c1CCC(=O)N1CCCC(CO)(Cc2ccccc2)C1 (centres undefined) -31.3%
O=C(NCc1ccccc1)C1C(=O)N(Cc2ccccc2)C(=O)C1C1(O)CCCC1 (centres undefined) 13%
CCOC(=O)Cc1csc(SCC(=O)Nc2ccc(C)cc2F)n1 7.22%
Cc1ccc(OCC(=O)Nc2ccc(NC(=O)c3cccs3)cc2)c(C)c1 13.5%
CC(=O)NC(Cc1ccccc1)C(=O)NC1CCN(c2ncccc2[N+](=O)[O-])CC1 (centres undefined) 20.8%
CCCNc1c(N)c(=O)c1=O 12.6%
Cc1ccc2nc(-c3ccccn3)cc(C(=O)Nc3ccc4c(c3)OCO4)c2c1 28.8%
C=C(C)C(=O)Nc1cccc(C(C)=O)c1 20.2%
O=C(NCCCn1ccnc1)C(=O)NCC1OCCN1S(=O)(=O)c1cc(F)ccc1F (centres undefined) -11.2%
COc1ccc(Nc2ccc([N+](=O)[O-])cn2)cn1 8.39%
CC(=O)N1CCN(CC(=O)Nc2ccc(SC(F)F)cc2)CC1 -2.95%
C[C@H](NC(=O)OC(C)(C)C)c1nnc(SCC(=O)Nc2ccc(Br)cc2)o1 18.7%
O=C(CN1CCN(c2ccc(F)cc2)CC1)Nc1ccccc1 0.1%
O=C(CN1CCN(C2CCS(=O)(=O)C2)CC1)N1N=C(c2ccc(Cl)cc2)CC1c1ccco1 (centres undefined) 26.2%
COc1ccc(Br)cc1C(=O)Nc1cccc(C)c1C -15.3%
O=C(NCCN1CCOCC1)c1cc(Sc2cccc(Cl)c2)nc2ccccc12 -2.97%
CCS(=O)(=O)N1CCC(N2CCN(c3ccccc3)CC2)CC1 1.56%
COc1ccc(O)c(C(=O)c2cnc3c(c2)c(-c2ccc(F)cc2)c(C#N)c(=O)n3C)c1 12.9%
Cn1ccsc1=NC(=O)c1cc(S(=O)(=O)N2CCOCC2)ccc1Cl 28%
CCOC(=O)C(C)n1nc(-c2ccccc2)c2ccccc2c1=O (centres undefined) 7.24%
COCC1CCN(C(=O)C2CCC(=O)N(CC3CCCCC3)C2)CC1 (centres undefined) -3.42%
Cc1ccc2c(cnn2C(=O)CCC(=O)NC2CCCC2)c1 7.95%
O=S(=O)(Nc1nccs1)c1ccc2c(c1)OCCO2 12.5%
C=CC[C@@H](CC(=O)N[C@H](CO)Cc1ccccc1)C(=O)N[C@@H](COC(=O)[C@@H](CC=C)Cc1ccc(F)cc1)Cc1c[nH]c2ccccc12 16.4%
COc1ccc(Cl)cc1C(=O)Nc1ccc(N(C)C(C)=O)cc1 1.34%
CCOc1ccc(C(=O)CCC(=O)Nc2ccncc2)cc1 13.9%
CCSc1nsc(NC(=O)Nc2ccccc2OC)n1 -33.9%
COc1cc(NC(=S)NCCSc2ccc(C)cc2)cc(OC)c1 27.5%
Cc1c(-c2ccccc2)cn2c1-c1ccc(C)n1CC2 -3.59%
CCN(CC)CCCNC(=O)CCc1ccccc1 27.2%
